# Records with an inconclusive call do not appear. Entries that show only a call come without a potency. A number with no mark means an inactive call. Activity calls are given as the source filed them. Calls come from the whole dose curve; as a rule, active = well fitted curve in the direction sought with a large enough effect in the repeat runs; inconclusive = weak or mixed curves; inactive = no such curve, though single readings can be large; an effect the other way counts as inactive or inconclusive.
# Test system: not listed separately
# Experiment: qHTS assay to identify small molecule antagonists of the estrogen related receptor (ERR) signaling pathway from Tox21 library - cell viability counter screen (AID 1224834); note: nearly all actives have a fitted effect of over 30% in size
# Settings: ERR reporter cells viability, CellTiter-Fluor, 17.5 h; series mostly up to 92.4 µM
# Procedure, shortened: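 Seeded ERR cells were rested 6 h at 37 C/5% CO2 before compounds, positive and negative controls or DMSO were added. Incubation continued for 17.5 h, and viability was then quantified by CellTiter-Fluor fluorescence.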
# Potency is the fitted concentration of half-maximal effect.
row,SMILES,Potency
1,CC(=O)Nc1ccccc1O,inactive
2,Cc1ccc(NC(=O)c2ccc(CN3CCN(C)CC3)cc2)cc1Nc1nccc(-c2cccnc2)n1,23.7 µM (active)
3,COc1ccnc2c1CCCCC2S(=O)c1nc2ccccc2[nH]1 (stereo not given),inactive
4,CCCCCCC/C=C/C=O,inactive
5,CCCCOc1ccc(N)cc1,inactive
6,CC/C=C\CCO,inactive
7,CCc1c(C)[nH]c2c1C(=O)C(CN1CCOCC1)CC2 (stereo not given),inactive
8,CC(=O)Oc1cccc2c1C(=O)c1c(OC(C)=O)cc(C(=O)O)cc1C2=O,29.8 µM (active)
9,Oc1ccc(Oc2ccccc2)cc1,inactive
10,CCCCCCCCCC(C)C=O (stereo not given),inactive
11,C=C[Si](OCC)(OCC)OCC,inactive
12,CCCC1CCOC(C)S1 (stereo not given),inactive
13,Clc1cc(Cl)c2c(c1)N=C1CCCCCN1C2,inactive
14,O=C(O)c1ccncc1,inactive
15,NC(=O)c1ccccc1C(N)=O,inactive
16,O=[N+]([O-])c1ccccc1CCO,inactive
17,CCCN(C1CCN(C(=O)C2CCNCC2)CC1)[C@@H]1CCc2ccc(OC)cc2C1,inactive
18,C(/C=C/C=C/Nc1ccccc1)=Nc1ccccc1,inactive
19,CC(C)(C)c1ccc(CCC=O)cc1,inactive
20,Sc1nc(S)nc(S)n1,inactive

# Biological target: Luciferin 4-monooxygenase (Photinus pyralis) (UniProt P08659)
# Sequence (P08659 whole entry, looked up): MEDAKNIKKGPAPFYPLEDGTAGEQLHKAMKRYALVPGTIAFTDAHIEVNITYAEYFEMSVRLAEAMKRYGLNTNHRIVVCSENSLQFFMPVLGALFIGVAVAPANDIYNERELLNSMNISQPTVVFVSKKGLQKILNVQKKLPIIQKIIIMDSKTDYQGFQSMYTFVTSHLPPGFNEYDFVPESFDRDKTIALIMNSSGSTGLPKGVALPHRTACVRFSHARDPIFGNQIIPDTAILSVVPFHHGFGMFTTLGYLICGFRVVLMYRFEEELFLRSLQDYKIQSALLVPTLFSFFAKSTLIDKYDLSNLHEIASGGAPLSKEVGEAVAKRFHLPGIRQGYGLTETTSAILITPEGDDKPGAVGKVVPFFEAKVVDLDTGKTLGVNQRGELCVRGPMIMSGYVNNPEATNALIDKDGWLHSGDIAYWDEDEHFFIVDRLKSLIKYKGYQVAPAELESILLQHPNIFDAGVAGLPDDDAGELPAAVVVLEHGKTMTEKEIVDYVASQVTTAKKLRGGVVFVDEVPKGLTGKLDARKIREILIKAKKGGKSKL
# Experiment: qHTS assay to identify small molecule inhibitors of firefly luciferase (AID 1224835); note: nearly all actives have a fitted effect of over 25% in size
# Settings: purified P. pyralis luciferase, luminescence inhibition; series mostly up to 115 µM
# Procedure, shortened: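 Biochemical qHTS: compounds run as interplate titrations against purified firefly enzyme, with D-luciferin and ATP each at its KM concentration. Light output recorded by CCD imaging.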
SMILES,Potency,"activity change, negative = inhibition"
O=C(C1CCCCC1)N1CC(=O)N2CCCc3ccccc3C2C1 (stereo not given),inactive,
Nc1cccc2c(=O)[nH][nH]c(=O)c12,inactive,
Oc1ccc(CCNCCCCCCNCCc2ccccc2)cc1O,inactive,
O=c1[nH]nc(-c2ccc([N+](=O)[O-])o2)o1,inactive,
COC(=O)Cc1cccc2ccccc12,inactive,
CC/C=C\CCO,inactive,
CCc1c(C)[nH]c2c1C(=O)C(CN1CCOCC1)CC2 (stereo not given),inactive,
COC(=O)C(C)(C)C,inactive,
CC(C)C/C=C(\C=O)c1ccccc1,inactive,
CC(=O)Oc1cccc2c1C(=O)c1c(OC(C)=O)cc(C(=O)O)cc1C2=O,inactive,
COc1ccc(/C=C/c2cc(OC)cc(=O)o2)cc1,5.15 µM (active),
Oc1ccc(Oc2ccccc2)cc1,inactive,
O=C1c2ccccc2C(=O)C1c1ccc2ccccc2n1,0.111 µM (active),
CC(C)CC(C)(C)C,inactive,
CCCC1CCOC(C)S1 (stereo not given),inactive,
CC(C)(Cc1c[nH]c2ccccc12)NCC(O)COc1ccccc1C#N (stereo not given),inactive,
O=Cc1ccc(Cl)c([N+](=O)[O-])c1,inactive,
CCn1nc(Cc2ccccc2)cc1C1CCN(C[C@H]2C[C@H](N(C)[C@@H](C(=O)O)C(C)C)C[C@@H]2c2cccc(F)c2)CC1,inactive,
CC1=CC(=C(c2ccc(N)cc2)c2ccc(N)cc2)C=CC1=N,,-4.83% [at 10.5 µM]
O=C(O)c1ccncc1,73 µM (active),
O=C1c2ccccc2C(=O)c2c1ccc(O)c2O,34.7 µM (active),
O=[N+]([O-])c1ccccc1CCO,inactive,
CCCN(C1CCN(C(=O)C2CCNCC2)CC1)[C@@H]1CCc2ccc(OC)cc2C1,inactive,
O=C(N[C@@H](Cc1ccccc1)[C@@H](O)C(=O)N1C[C@@H](O)[C@@H](O)C1)c1cc2cc(Cl)ccc2[nH]1,inactive,
C(/C=C/C=C/Nc1ccccc1)=Nc1ccccc1,inactive,
